Compound activity deposited in PubChem by National Center for Advancing Translational Sciences (NCATS).
This is a sample that favours compounds with a hit; in the whole collection about 2.9% have one here.
SNCA expr inhib: Primary qHTS assay for inhibitors of alpha-synuclein gene (SNCA) expression. HEK-293 SNCA-luciferase knock-in, luminescence, 24 h. Potency, µM (highest dose often 57.2 µM), actives largely listed as inhibitors. hit rate 0.17% among 140,000; also: nearly all actives have a fitted effect of over 45% in size
HEK293 viab: GF-AFC viability counterscreen for inhibitors of alpha-synuclein gene (SNCA) expression; HEK-293-SNCA-luc viability, GF-AFC fluorescence, 24 h; AID 1671193, 2021; hit rate 0.12% among 150,000; Potency, µM (top dose mostly 57.1 µM), hits mostly cytotoxic; also: nearly all actives have a fitted effect of over 30% in size
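Cytotoxicity counterscreen: after 24 h compound treatment of genome-edited SNCA-luciferase HEK-293 cells, live-cell protease substrate GF-AFC read by fluorescence after 30 min; activity scaled between DMSO (0%) and medium-only (-100%), curves Hill-fitted.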
KDM5B inhibitor: Primary screen for KDM5B Histone Demethylases FDH-coupled qHTS | KDM5B demethylase, FDH-coupled NADH fluorescence (FDH is formaldehyde dehydrogenase) | Potency, µM (series often up to 57.7 µM), usual class: inhibitors | hit rate 2.6% among 220,000 | AID 1347165, 2019; also: nearly all actives have a fitted effect of over 70% in size
Target sequence (Q9UGL1 whole entry, looked up): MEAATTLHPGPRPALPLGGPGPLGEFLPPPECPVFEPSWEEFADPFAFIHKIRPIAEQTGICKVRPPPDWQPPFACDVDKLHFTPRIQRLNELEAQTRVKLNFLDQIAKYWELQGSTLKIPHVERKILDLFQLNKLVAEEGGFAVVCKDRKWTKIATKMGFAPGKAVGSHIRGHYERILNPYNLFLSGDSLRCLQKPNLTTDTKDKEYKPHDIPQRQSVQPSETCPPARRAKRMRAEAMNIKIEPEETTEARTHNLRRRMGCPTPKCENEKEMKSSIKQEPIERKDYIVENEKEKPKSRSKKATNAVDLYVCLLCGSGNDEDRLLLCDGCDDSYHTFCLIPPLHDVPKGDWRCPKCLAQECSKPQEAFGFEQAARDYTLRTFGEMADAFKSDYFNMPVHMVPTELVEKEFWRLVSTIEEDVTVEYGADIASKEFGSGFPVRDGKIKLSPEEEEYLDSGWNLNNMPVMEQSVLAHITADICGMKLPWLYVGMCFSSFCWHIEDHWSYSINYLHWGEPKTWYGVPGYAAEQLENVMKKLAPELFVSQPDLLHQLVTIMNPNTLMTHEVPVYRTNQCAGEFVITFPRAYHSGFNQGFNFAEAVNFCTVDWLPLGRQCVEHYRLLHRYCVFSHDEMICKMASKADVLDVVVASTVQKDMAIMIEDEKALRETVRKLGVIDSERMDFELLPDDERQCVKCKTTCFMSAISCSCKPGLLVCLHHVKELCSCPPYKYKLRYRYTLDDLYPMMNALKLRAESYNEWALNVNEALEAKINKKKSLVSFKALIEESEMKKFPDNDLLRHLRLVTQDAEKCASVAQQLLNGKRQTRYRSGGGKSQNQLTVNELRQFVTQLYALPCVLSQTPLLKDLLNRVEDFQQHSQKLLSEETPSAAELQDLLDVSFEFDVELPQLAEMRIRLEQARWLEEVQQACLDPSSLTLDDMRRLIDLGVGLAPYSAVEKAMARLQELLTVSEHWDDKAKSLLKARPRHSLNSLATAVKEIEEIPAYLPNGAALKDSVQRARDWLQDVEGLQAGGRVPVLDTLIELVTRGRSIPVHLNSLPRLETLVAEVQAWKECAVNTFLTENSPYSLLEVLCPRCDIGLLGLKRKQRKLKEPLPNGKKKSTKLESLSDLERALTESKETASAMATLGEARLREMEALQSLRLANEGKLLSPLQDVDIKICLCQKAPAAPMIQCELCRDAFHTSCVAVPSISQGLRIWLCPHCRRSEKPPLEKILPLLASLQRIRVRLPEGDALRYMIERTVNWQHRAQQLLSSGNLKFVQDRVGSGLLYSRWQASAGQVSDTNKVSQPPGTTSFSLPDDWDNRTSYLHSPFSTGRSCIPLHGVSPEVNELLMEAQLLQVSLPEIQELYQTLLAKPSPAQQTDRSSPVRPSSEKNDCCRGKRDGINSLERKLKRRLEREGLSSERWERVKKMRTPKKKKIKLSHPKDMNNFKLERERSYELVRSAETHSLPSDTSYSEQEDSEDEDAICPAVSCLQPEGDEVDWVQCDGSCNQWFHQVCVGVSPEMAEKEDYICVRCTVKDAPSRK
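Inhibition is measured as reduced NADH fluorescence generation from FDH coupling to formaldehyde release. Truncated KDM5BΔAP at 200 nM final acts on H3K4me3 peptide (12.5 µM in substrate mix) in pH 7.5 HEPES buffer with Tween-20, 30 min, room temperature.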
IP6K1 inhibitor: Primary qHTS assay for small molecule inhibitors of Inositol hexaphosphate kinase 1 (IP6K1) | hit rate 0.81% among 140,000 | IP6K1 kinase, ADP-Glo luminescence, 2 h; stronger effect = lower value | Inositol hexakisphosphate kinase 1 (Homo sapiens), Q92551 | activity change, % (series mostly up to about 58 µM); in the data active = activity change below about -25%
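ADP-Glo luminescence measures ADP made by human IP6K1 during a 2 h RT reaction with ATP/IP6 (mix at 1.3 mM/130 uM); top library doses 57.5 and 19.1 uM final.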
IP6K1 conf: Confirmatory qHTS assay for small molecule inhibitors of Inositol hexaphosphate kinase 1 (IP6K1). shares compounds with IP6K1 inhibitor. recombinant IP6K1 kinase, ADP-Glo luminescence, 2 h. Potency, µM (doses to about 49 µM), most hits filed as inhibitors. hit rate 13% among 1,200; also: nearly all actives have a fitted effect of over 65% in size
Each line names hits and unclear results; the compound was inactive in the other large screens (follow-up assays come after a bar, where shown); ! = not confirmed by another sample. Unless noted, calls follow the shape of the dose curve; as a rule, active = well fitted curve in the direction sought with a large enough effect; inconclusive = small, poorly fitted or top-dose-only effect, or another doubt; inactive = no such curve, though single readings can be large; an effect the other way counts as inactive or inconclusive.

COc1ccccc1-c1nc2c(c(SCc3cc(C)ccc3C)n1)Cc1c(CO)cnc(C)c1O2	KDM5B inhibitor inconclusive, IP6K1 inhibitor -27 | IP6K1 conf inactive
CCCCN(Cc1ccccc1)S(=O)(=O)c1cc(Br)cc2c1N(C(C)=O)CC2	IP6K1 inhibitor -27 | IP6K1 conf inactive
CCOc1ccccc1C(=O)NCc1nnc2ccc(-c3ccc(C)cc3)nn12	KDM5B inhibitor inconclusive
Cc1ccc(Sc2c(C)nn(C(=O)c3ccc(Br)cc3)c2C)cc1	none
CCN(CC)C(=S)SSC(=S)N(CC)CC	SNCA expr inhib inconclusive, HEK293 viab inconclusive, IP6K1 inhibitor -55.6! (no result: KDM5B inhibitor) | IP6K1 conf 8.91µM
O=C(O)c1cccc(Nc2ncnc3ccc(Br)cc23)c1	KDM5B inhibitor inconclusive, IP6K1 inhibitor -26.3 | IP6K1 conf inconclusive
CN(C)c1cccc(C(=O)NC2CCCN(c3cc(-c4ccc(Cl)cc4)[nH]n3)C2)c1 (centres undefined)	HEK293 viab inconclusive, KDM5B inhibitor inconclusive
COc1ccc(C(=O)N2CCN3C(=O)c4cc(-c5ccc(Cl)cc5)ccc4NC(=O)[C@@H]3C2)cc1	SNCA expr inhib inconclusive, KDM5B inhibitor inconclusive
COc1cccc(-c2cn3cc(C(=O)NCc4cccc(C(F)(F)F)c4)nc3s2)c1	none (no result: KDM5B inhibitor)
CCOC(=O)c1cnc2ccc(-c3cncc(NS(=O)(=O)c4ccccc4)c3)cn12	none (no result: SNCA expr inhib, KDM5B inhibitor) | IP6K1 conf inconclusive
COc1ccc(-n2c(=O)c(C(=O)NCc3ccc(C(F)(F)F)cc3)nc3cccnc32)cc1	none (no result: KDM5B inhibitor)
Cc1ccc(-c2noc(CNC(=O)c3ccccc3)n2)cc1	IP6K1 inhibitor -31 | IP6K1 conf inconclusive
Cn1c(Cn2cncn2)nnc1C1CCN(Cc2ccc3ccccc3n2)CC1	KDM5B inhibitor inconclusive
Cc1ccc(Nc2ccnc(N3CCCC3C(=O)NCCCc3ccccc3)n2)cc1 (centres undefined)	SNCA expr inhib inconclusive (no result: KDM5B inhibitor)
COc1cccc(-c2ccnc(-c3nnc(C)n3C3CCCCC3)c2)c1	none
CCN1CCC(NC(=O)CCc2ncc(-c3ccc(F)cc3)o2)CC1	none (no result: SNCA expr inhib, HEK293 viab, IP6K1 inhibitor)
Cc1cccc(-c2nnc(SCCC(=O)O)o2)c1	SNCA expr inhib inconclusive, KDM5B inhibitor inconclusive, IP6K1 inhibitor -37 | IP6K1 conf inconclusive
CCn1cc2c3c(cccc31)CN(C(=O)Cc1ccccc1C)CC2	KDM5B inhibitor inconclusive
Cc1ccc(-c2cc3c(=O)n(CCNC(=O)c4cccc(Cl)c4)ccn3n2)cc1C	none
COc1cc(F)c(F)c(Nc2ccc(I)cc2F)c1NS(=O)(=O)C1(C[C@H](O)CO)CC1	none (no result: KDM5B inhibitor) | IP6K1 conf inactive
COc1ccccc1-c1ccc(CN2CCC(NC(=O)c3cccc(Cl)c3)C2)cc1 (centres undefined)	none (no result: SNCA expr inhib, HEK293 viab, KDM5B inhibitor)
COc1ccc(C(=O)N[C@H]2CO[C@H]3[C@@H]2OC[C@@H]3Nc2nccc(-c3cccs3)n2)cc1	HEK293 viab inconclusive, KDM5B inhibitor inconclusive
COC(=O)c1cccc(NC2=NS(=O)(=O)c3ccccc32)c1	IP6K1 inhibitor -40 | IP6K1 conf inconclusive
CN1CCN(c2ncc3nc(-c4cccs4)c(=O)n(Cc4cccs4)c3n2)CC1	HEK293 viab inconclusive (no result: KDM5B inhibitor, IP6K1 inhibitor)
O=C1c2c(O)ccc(O)c2C(=O)c2c(NCCNCCO)ccc(NCCNCCO)c21	SNCA expr inhib 1.21µM!, HEK293 viab inconclusive, IP6K1 inhibitor -39.2 (no result: KDM5B inhibitor) | IP6K1 conf inconclusive
COc1cccc(-c2ccc(C(=O)NCCNC(=O)c3cccc(Cl)c3)cc2)c1	none (no result: SNCA expr inhib, HEK293 viab, KDM5B inhibitor)
Brc1c(Br)c(Br)c2n[nH]nc2c1Br	none (no result: KDM5B inhibitor, IP6K1 inhibitor) | IP6K1 conf 0.731µM
COCCn1c(=O)c(C(=O)N2CCN(C(=O)NC3CCCC3)CC2)nc2cccnc21	none (no result: KDM5B inhibitor)
CCc1ccccc1Nc1nn2c(=O)c3ccc(C(=O)NCc4ccccc4Cl)cc3nc2s1	IP6K1 inhibitor -26.2 | IP6K1 conf inactive
O=C(NC[C@H](O)CO)c1ccncc1Nc1ccc(I)cc1F	none (no result: KDM5B inhibitor, IP6K1 inhibitor) | IP6K1 conf inactive
Cc1ccc(Nc2ccnc(N3CCCC3C(=O)N3CCN(Cc4ccccc4)CC3)n2)cc1 (centres undefined)	none (no result: KDM5B inhibitor)
CC(=O)NC(C)c1nc2ccccc2n1Cc1ccccc1Cl (centres undefined)	IP6K1 inhibitor -26.3 | IP6K1 conf inactive
